# Screening data deposited in PubChem by several laboratories.
# Only some compounds are listed: those with a hit (about 2.9% of all), similar ones and a draw of the others.
# NR1D1 modulator = Rev-erb alpha (human) modulation | activity, % at 10 µM | AID 1259318 | Rev-erbα–FITC-DNA binding, fluorescence polarization, 90 min | 370,000 tested, 0.79% active | P20393;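 active means activity above about 14%, limit read from the data; passing the limit was not always enough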;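 further: 0% = DMSO wells with 35 nM protein and 100% = DMSO wells with 750 nM protein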
# Target sequence (P20393 whole entry, looked up): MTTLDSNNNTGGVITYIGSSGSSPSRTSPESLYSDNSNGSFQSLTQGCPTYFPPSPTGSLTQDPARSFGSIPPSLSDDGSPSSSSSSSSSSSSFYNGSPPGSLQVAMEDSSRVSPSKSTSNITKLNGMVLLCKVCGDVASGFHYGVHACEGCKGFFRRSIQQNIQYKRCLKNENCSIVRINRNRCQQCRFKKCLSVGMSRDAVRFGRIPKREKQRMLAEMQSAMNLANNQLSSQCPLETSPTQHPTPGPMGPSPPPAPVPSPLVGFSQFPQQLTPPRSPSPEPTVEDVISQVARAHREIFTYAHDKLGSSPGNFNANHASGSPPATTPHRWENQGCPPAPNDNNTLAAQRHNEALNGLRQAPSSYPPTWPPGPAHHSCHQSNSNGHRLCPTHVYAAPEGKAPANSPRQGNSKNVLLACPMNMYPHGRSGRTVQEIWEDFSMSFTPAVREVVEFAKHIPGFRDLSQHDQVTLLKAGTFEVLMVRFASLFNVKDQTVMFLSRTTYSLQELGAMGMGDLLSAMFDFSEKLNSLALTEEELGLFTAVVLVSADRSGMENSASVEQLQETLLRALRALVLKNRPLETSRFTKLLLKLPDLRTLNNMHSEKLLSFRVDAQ
# PG9 binder = binds the HIV-1 gp120 antibody PG9; TR-FRET gp120-PG9 antibody binding; 360,000 tested, 0.43% active; inhibition, % at 6.7 µM; AID 624416; in the data active means inhibition above about 8.5%
# PGE2 EP2 inh = EP2 receptor (human) inhibition | P43116 | C6 glioma cells expressing human EP2, cAMP TR-FRET; cells stimulated with saturating PGE2 | inhibition, % at 25 µM | 260,000 tested, 0.52% active | AID 1422;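 active means percent inhibition above 40 after rounding to a whole number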;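 further: rat C6 glioma host cells with rolipram phosphodiesterase inhibitor present; the protocol text gives 20 µM as final concentration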
# SKN-1 block = C. elegans SKN-1 inhibition; AID 624304; 360,000 tested, 0.49% active; C. elegans VP596 Pgst-4::GFP/RFP ratio, acrylamide-induced, 24 h; inhibition, % at 21.8 µM;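 active means interference check ratio from 0.5 to 1.5 plus GFP to RFP signal ratio inhibition reaching or exceeding a fixed threshold, cut at about 30% in these data, passing the limit was not always enough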
# EP2 modulator = EP2 receptor (human) modulation. EP2-expressing cells, cAMP HTRF FRET, PGE2 co-stimulation. induction, % at 25 µM. 260,000 tested, 0.83% active;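 active means compounds whose cAMP rise, as percent of the full-agonist control response, exceeds 60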;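 further: rat C6 glioma line stably carrying human EP2 under a CMV promoter; the protocol text gives 20 µM as final concentration; 100% = response of wells given 1 µM PGE2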
# RAM inhibit = blocks the yeast RAM network; 190,000 tested, 1.8% active; S. cerevisiae dse1pr::URA3 reporter, 5-FOA growth OD615, 2 d; analog-sensitive cbk1-as2 kinase mutant strain; inhibition, % at 50 µM;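 active means inhibition above a set limit, 3 SD over mean compound inhibition, cut at about 8.4% in these data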;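 further: 0% = DMSO-only wells with no growth and 100% = 10 µM 1-NA-PP1 full growth; inhibition rescues growth on 5-FOA so higher OD means more RAM inhibition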
# * marks the source's active call; other numbers are inactive results; · = no result given; ! = repeats disagree.
SMILES,NR1D1 modulator,PG9 binder,PGE2 EP2 inh,SKN-1 block,EP2 modulator,RAM inhibit
CCNCc1cc(Cl)c(OCc2ccccc2)c(OCC)c1,1,-1,2,16,-13,1
COCCn1c(=NC(=O)c2ccc(S(=O)(=O)N3CCOCC3)cc2)sc2cc(S(N)(=O)=O)ccc21,4,-2,·,-8,·,·
O=C(O)c1ccc(C(=O)c2ccccc2)c(C(=O)O)c1,·,·,5,·,12,·
CC1CCN(CC[S-])CC1.O.O.[Cl][Pt],·,·,97*,·,-45,·
CCN1C(=O)CSc2ccc(C(=O)NC3CCCCC3)cc21,0,1,8,15,6,8.7*
COc1ccc(N2C(=O)c3[nH]nc(-c4ccccc4)c3C2c2ccc(F)cc2)cc1 (configuration not stated),-1,0,·,·,·,·
CC(C)c1ccc(O)c(O)c(=O)c1 (tested in a mixture with another compound),·,·,41*,·,48,·
N#C/C(=C\c1ccc(N2CCOCC2)cc1)c1ccccc1,2,2,8,48*,12,1
Cc1noc(NS(=O)(=O)c2ccc(N/C=C/C(=O)c3ccc4c(c3)OCO4)cc2)c1C,-1,-1,7,-4,-44,0
CN1CCN(NC(=O)CSc2nc(-c3ccc(F)cc3)cc(C(F)(F)F)n2)CC1,·,·,11,·,-35,·
CCC(c1nnnn1C1CCCCC1)N(Cc1cc2ccc(C)c(C)c2[nH]c1=O)C1CCCC1 (configuration not stated),·,·,11,·,12,·
S=C(Nc1ccccc1)Nc1nc2ccccc2n1CCOc1ccc(Cl)cc1,4,-1,9,59*,11,3
Cc1cccc(C2CC3(CC(C)(C)NC(=S)N3)Oc3c2ccc(O)c3O)c1 (configuration not stated),·,·,13,·,-93,·
CC1CCCC(C)N1S(=O)(=O)c1ccc2c(c1)OCCO2 (configuration not stated),·,·,-1,·,-36,·
N#Cc1c(-c2ccc(Cl)cc2)cc(-c2ccccc2)nc1SCC(=O)O,-1,0,·,-1,·,·
Cc1cccc(OCc2nc3c4c(ncn3n2)-c2ccccc2CC42CCCC2)c1,10,-1,6,-2,9,9.2*
O=C(NC(NC(=S)Nc1ccccc1Cl)C(Cl)(Cl)Cl)c1cccc(Cl)c1 (configuration not stated),0,-1,7,10,6,9.4*
CS(=O)(=O)c1ccc2nc(NC(=O)Nc3ccc(Cl)c(Cl)c3)sc2c1,8,-1,9,3,4,1
COc1ccc(OC)c(NC2c3ccccc3C(=O)N2c2cccnc2)c1 (configuration not stated),0,8.9*,9,15,21,3
O=C1NC(=S)S/C1=C\c1ccc(SCc2ccccc2)o1,-15,0,13,-2,-55,10*
COc1ccc(C(=O)OCn2nnc3ccccc3c2=O)cc1OC,4,-2,10,26,-12,8.8*
Cc1ccc2cc(C#N)c(SCC(=O)N3CCCc4ccccc43)nc2c1C,-8,0,7,-2,17,9.2*
Cc1ccc(S(=O)(=O)N(CC(=O)Nc2ccccc2C(=O)O)c2ccccc2C)cc1,-2,-3,9,-5,11,8.7*
Cc1ccccc1S(=O)(=O)Nc1nc2ccccc2nc1N1CCc2ccccc2C1,0,0,12,10,61*,6
O=C(Nc1ccncc1)c1cc(-c2ccccn2)nc2ccccc12,3,0,14,-2,-7,2
SMILES,NR1D1 modulator,PG9 binder,PGE2 EP2 inh,SKN-1 block,EP2 modulator,RAM inhibit
O=C(O)C1Nc2ccc(Br)cc2C2C=CCC12 (configuration not stated),·,·,·,13,·,·
N#Cc1c(-c2ccco2)cc(C2CC2)nc1SCC(=O)c1ccccc1,-1,-2,4,6,0,8.7*
COc1ccc(C[C@@H]2C(=O)N[C@H](C)C(=O)N(C)[C@@H]3Cc4ccc(cc4)Oc4cc(ccc4O)C[C@@H](C(=O)N[C@@H](C)C(=O)N[C@H](C)C(=O)N2C)N(C)C3=O)cc1,·,·,41*,·,26,·
C[C@@]12C[C@H](O)[C@@H]3[C@H](CCC4=CC(=O)CC[C@]43C)[C@H]1CC[C@H]2c1csc(N)n1,·,·,66*,·,-24,·
Cc1cc2nc(C3CCCCN3C(=O)C3CCN(S(C)(=O)=O)CC3)[nH]c2cc1C (configuration not stated),·,·,·,·,-27,·
CCc1nc2sc3c(c2c2nnc(SCC(=O)NCc4ccc5c(c4)OCO5)n12)CCC(C)C3 (configuration not stated),·,·,14,·,80*,·
CCc1cccc(C)c1NC(=O)CSc1nnc2c3ccccc3n(C)c2n1,·,·,13,·,-5,·
COc1ccc(C2=NN(C(=O)CCCC(=O)O)C(c3ccco3)C2)cc1OC (configuration not stated),·,·,7,·,-11,·
O=C(Nc1ccc(Cl)cc1Cl)c1ccc(Br)o1,1,0,·,36*,·,·
COc1ccc(/C=C/c2c(-c3cccc(C)c3)oc3ccc(N4CCOCC4)cc23)cc1,5,6,40*,6,·,·
COc1ccc(/C=C2\CN(Cc3ccccc3)C/C(=C\c3ccc(OC)cc3)C2=O)cc1,6,0,9,-4,21,11*
Cc1ccc(/C(O)=C2/C(=O)C(=O)N(Cc3cccnc3)C2c2ccncc2)cc1F (configuration not stated),·,·,10,·,-4,·
O=c1c2ccccc2ncn1-c1ccc(Cl)cc1Cl,-1,1,8,35*,12,·
CCn1nnc(NC(=O)COc2ccc(C)c(C)c2)n1,·,·,7,·,9,·
O=C(/C=C/c1ccco1)Nc1ccccc1N1CCCCC1,5,-2,4,17,62*,0
Cc1sc2nc(C3CC3)n3c(=O)n(CC(=O)N(C)C)nc3c2c1C,·,·,·,·,4,·
CCc1cccc2c(C#N)cn(CC(=O)N3CCC(C)CC3)c12,·,·,9,·,-80,·
COC(=O)c1ccc(-n2nnnc2SCC(=O)Nc2ccc(OC)cc2OC)cc1,·,·,10,·,-79,·
CO[C@@H]1/C=C\O[C@]2(C)Oc3c(C)c(O)c4c(O)c(cc(O)c4c3C2=O)NC(=O)C(C)=C/C=C\[C@H](C)[C@@H](O)[C@H](C)[C@H](O)[C@H](C)[C@H](OC(C)=O)[C@@H]1C,·,·,45*,·,38,·
CCc1nnc(NC(=O)CSc2nnc(-c3ccccc3OC)n2-c2ccc(C)cc2)s1,2,-2,15,2,-1,1
Cc1cc(CN2CCOCC2)oc1C(=O)N1CCN(Cc2ccco2)C[C@@H]1C(C)C,·,·,·,·,-14,·
CCOC(=O)Cn1nnc2c(sc3nc4c(c(-c5ccc(Cl)cc5)c32)CCC4)c1=O,-3,-1,15,1,13,5
O=C1C=CC(=O)c2c(O)c(Cl)c(Cl)c(O)c21,·,·,129*,·,-20,·
Nc1ccc(C(=O)NC23CC4CC(CC(C4)C2)C3)cc1,3,2,·,-11,·,·
CCn1c(CN2CCc3nc(N4CCC(C)CC4)[nH]c(=O)c3C2)nc2ccccc21,·,·,3,·,8,·
O=C(NCc1ccccc1)C1=C[C@@H](c2coc3ccccc3c2=O)C[C@@H](OCc2ccc(CO)cc2)O1,5,3,6,3,-5,8.5*
COc1ccc(C)cc1S(=O)(=O)Nc1ccc(F)cc1,-2,3,16,24,-12,0
